# Data: PubChem BioAssay (NCATS)
# Inconclusive results are not listed. Where a call stands in place of a potency, no number is given. The source made the active and inactive calls. Calls follow the shape of the dose curve; as a rule, active = well fitted curve in the direction sought with a large enough effect; inconclusive = small, poorly fitted or top-dose-only effect, or another doubt; inactive = no such curve, though single readings can be large; an effect the other way counts as inactive or inconclusive.
# How the values were obtained:
# [1] = system: MKL-2; assay: qHTS assay to identify novel small-molecules to repurpose for Merkel cell carcinoma treatment (AID 1296009); details: MCC and control cell lines, CellTiter-Glo viability, 72 h; series mostly up to 46 µM; also: nearly all actives have a fitted effect of over 60% in size
# How it was run: (§1)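 Cell viability, measured as CellTiter-Glo luminescence, was normalized between DMSO and no-cell wells. The cells had been exposed to 8- or 11-point compound dilutions for 72 hr at 37 degree celsius.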
# [2] = system: UISO; assay: as above; details: MCC and control cell lines, CellTiter-Glo viability, 72 h; series mostly up to 46 µM
# How it was run: as §1
# [3] = system: WaGa; assay: as above; details: MCC and control cell lines, CellTiter-Glo viability, 72 h; series mostly up to 46 µM
# How it was run: as §1
# [4] = system: C33A; assay: Primary qHTS to identify gynecologic anti-cancer compounds using libraries of approved drugs and bioactive compounds (AID 1345084); details: Gynecologic cancer cell panel viability, ATPlite luminescence, 48 h; series mostly up to 57.5 µM; also: nearly all actives have a fitted effect of over 55% in size
# How it was run: (§2)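 48 h compound exposure at 37 C, 5% CO2; five-point qHTS. ATPlite luminescence readout of cell ATP.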
# [5] = system: CASKI; assay: as above; details: Gynecologic cancer cell panel viability, ATPlite luminescence, 48 h; series mostly up to 57.5 µM
# How it was run: as §2
# [6] = system: Es-2; assay: as above; details: Gynecologic cancer cell panel viability, ATPlite luminescence, 48 h; series mostly up to 57.5 µM
# How it was run: as §2
# [7] = system: HeLa; assay: as above; details: Gynecologic cancer cell panel viability, ATPlite luminescence, 48 h; series mostly up to 57.5 µM
# How it was run: as §2
# [8] = system: CAOV3; assay: as above; details: Gynecologic cancer cell panel viability, ATPlite luminescence, 48 h; series mostly up to 57.5 µM
# How it was run: as §2
# [9] = system: Hek293T; assay: as above; details: Gynecologic cancer cell panel viability, ATPlite luminescence, 48 h, control line for the selectivity index; series mostly up to 57.5 µM
# How it was run: as §2
# Potency is read from the fitted curve at half-maximal effect.
smiles,measurement,setting,value
CN(C)CCCN=c1c2ccccc2n(C)c2[nH]c(=O)n(C)c(=O)c12,Potency,[1],14.8 µM (active)
same,Potency,[2],20.9 µM (active)
same,Potency,[3],7.43 µM (active)
Nc1ccccc1NC(=O)c1ccc(CNC(=O)OCc2cccnc2)cc1,Potency,[1],0.296 µM (active)
same,Potency,[2],2.35 µM (active)
same,Potency,[3],0.296 µM (active)
same,Potency,[4],17.8 µM (active)
same,Potency,[5],inactive
same,Potency,[6],11.2 µM (active)
same,Potency,[7],10 µM (active)
Clc1cccc(-c2nnnn2Cc2cccnc2)c1Cl,Potency,[1],inactive
same,Potency,[2],inactive
same,Potency,[3],inactive
same,Potency,[4],inactive
same,Potency,[8],inactive
same,Potency,[5],inactive
same,Potency,[6],inactive
same,Potency,[7],inactive
same,Potency,[9],inactive
COc1ccc(CC2c3cc(OC)c(OC)cc3CC[N+]2(C)CCC(=O)OCCCCCOC(=O)CC[N+]2(C)CCc3cc(OC)c(OC)cc3C2Cc2ccc(OC)c(OC)c2)cc1OC (centres undefined),"activity change, negative = cytotoxicity",[1],-23.6% [at 9.22 µM] (inactive)
same,"activity change, negative = cytotoxicity",[2],-1.41% [at 9.22 µM] (inactive)
same,"activity change, negative = cytotoxicity",[3],-8.88% [at 9.22 µM] (inactive)
CCCNC(=O)Nc1ccc(Oc2ncnc3cc(OC)c(OC)cc23)cc1Cl,Potency,[1],inactive
same,Potency,[2],inactive
same,Potency,[3],inactive
same,Potency,[4],inactive
same,Potency,[8],inactive
same,Potency,[5],inactive
same,Potency,[6],inactive
same,Potency,[7],inactive
same,Potency,[9],inactive
Cc1cc(Nc2ncnc3ccc(-c4ccc(CNCCS(C)(=O)=O)o4)cc23)ccc1Oc1ccn2ncnc2c1,Potency,[1],18.7 µM (active)
same,Potency,[2],14.8 µM (active)
same,Potency,[3],5.26 µM (active)
same,Potency,[4],inactive
same,Potency,[5],inactive
same,Potency,[6],inactive
same,Potency,[7],inactive
same,Potency,[9],inactive
COc1ccc(-n2nc(C(N)=O)c3c2C(=O)N(c2ccc(N4CCCCC4=O)cc2)CC3)cc1,Potency,[1],inactive
same,Potency,[2],inactive
same,Potency,[3],inactive
same,Potency,[4],inactive
same,Potency,[8],inactive
same,Potency,[5],inactive
same,Potency,[6],inactive
same,Potency,[7],inactive
same,Potency,[9],inactive
CN1CCN(c2cc(C(=O)Nc3ccc4c(c3)-c3c(c(C(N)=O)nn3-c3ccc(F)cc3)CC4)c(Cl)cn2)CC1,Potency,[1],26.4 µM (active)
same,Potency,[2],inactive
same,Potency,[3],inactive
CCCCCN(CCC12CC3CC(CC(C3)C1)C2)C(=O)NCCCc1ccncc1,Potency,[1],inactive
same,Potency,[2],inactive
same,Potency,[3],inactive
same,Potency,[4],inactive
same,Potency,[8],inactive
same,Potency,[5],inactive
same,Potency,[6],inactive
same,Potency,[7],inactive
same,Potency,[9],inactive
O=C(NCCS(=O)(=O)c1ccc(C(F)(F)F)cn1)c1ccc(Cl)cc1,Potency,[1],inactive
same,Potency,[2],inactive
same,Potency,[3],inactive
O=C(C=Cc1c(C(=O)O)[nH]c2cc(Cl)cc(Cl)c12)Nc1ccccc1,Potency,[1],inactive
same,Potency,[2],inactive
same,Potency,[3],inactive
CC=C1NC(=O)[C@H]2CSSCCC=C[C@H](CC(=O)N[C@H](C(C)C)C(=O)N2)OC(=O)[C@H](C(C)C)NC1=O,Potency,[1],0.0166 µM (active)
same,Potency,[2],0.0166 µM (active)
same,Potency,[3],0.0264 µM (active)
COc1cccc(Nc2c(C(N)=O)cnc3c(C)cc(S(=O)(=O)c4cccc(C(=O)N(C)C)c4)cc23)c1,Potency,[1],inactive
same,Potency,[2],inactive
same,Potency,[3],inactive
same,Potency,[4],inactive
same,Potency,[5],inactive
same,Potency,[6],inactive
same,Potency,[7],inactive
same,Potency,[9],inactive
CC1=C(CO)C(=O)O[C@@H]([C@@H](C)[C@H]2CC[C@H]3[C@@H]4C[C@H]5O[C@]56[C@@H](O)C=CC(=O)[C@]6(C)[C@@H]4CC[C@]23C)C1,Potency,[1],0.132 µM (active)
same,Potency,[2],0.743 µM (active)
same,Potency,[3],0.264 µM (active)
O=C(C=Cc1cccc(S(=O)(=O)Nc2ccccc2)c1)NO,Potency,[1],3.4 µM (active)
same,Potency,[2],34 µM (active)
same,Potency,[3],3.03 µM (active)
C[C@@]12O[C@@H](C[C@]1(O)CO)n1c3ccccc3c3c4c(c5c6ccccc6n2c5c31)CNC4=O,Potency,[1],0.0526 µM (active)
same,Potency,[2],1.66 µM (active)
same,Potency,[3],0.833 µM (active)
CCn1cc(-c2ccnc3[nH]c(-c4cccc(CN(C)C)c4)cc23)c(-c2ccc(NC(=O)N(C)C)cc2)n1,Potency,[1],8.33 µM (active)
same,Potency,[2],13.2 µM (active)
same,Potency,[3],0.0469 µM (active)
same,Potency,[4],inactive
same,Potency,[8],inactive
same,Potency,[9],inactive
CC(C)(O)CCc1ccc(OCc2cc(-c3cccc(OC(F)F)c3)c3ncccc3c2)cc1,Potency,[1],inactive
same,Potency,[2],inactive
same,Potency,[3],inactive
same,Potency,[4],inactive
same,Potency,[8],inactive
same,Potency,[5],inactive
same,Potency,[6],inactive
same,Potency,[7],inactive
same,Potency,[9],inactive
Cc1[nH]c2ccccc2c1CCNCc1ccc(C=CC(=O)NO)cc1,Potency,[1],0.0469 µM (active)
same,Potency,[2],0.526 µM (active)
same,Potency,[3],0.059 µM (active)
CC(C)Nc1cc(C(F)(F)F)cc2nc(NC(=O)c3cccnc3)nn12,Potency,[1],inactive
same,Potency,[2],inactive
same,Potency,[3],inactive
same,Potency,[4],inactive
same,Potency,[8],inactive
same,Potency,[5],inactive
same,Potency,[6],inactive
same,Potency,[7],inactive
same,Potency,[9],inactive
CC(C)c1ccc(Cn2ccc3c4c(N)nc(NC5CC5)nc4ccc32)cc1,Potency,[1],4.18 µM (active)
same,Potency,[2],14.8 µM (active)
same,Potency,[3],9.35 µM (active)
CN(C)c1nc(Cc2ccc(NC(=O)c3ccc4ccccc4c3)cc2)nc(Cl)c1CC(=O)O,Potency,[1],inactive
same,Potency,[2],inactive
same,Potency,[3],inactive
same,Potency,[4],inactive
same,Potency,[5],inactive
same,Potency,[6],inactive
same,Potency,[7],inactive
same,Potency,[9],inactive
